Source: PubChem BioAssay (NCATS)
Inconclusive results are not listed. The source made the active and inactive calls. The call rests on the fitted dose curve; in most records, active means well fitted inhibition curve with a large enough effect; inconclusive means small, poorly fitted or top-dose-only effect; inactive means flat fitted curve, though single readings scatter.

Experiments:
Assay in all cases: qHTS profiling for inhibitors of Plasmodium falciparum proliferation (AID 504749); further: nearly all actives have a fitted effect of over 60% in size
Details in all cases: P. falciparum in erythrocytes, SYBR Green DNA, 72 h; series mostly up to 28.7 µM
[1] = system: ATS95
Summary of the method: (§1)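 Fluorescence of SYBR Green-bound parasite DNA, read at 485/535 nm, served as the growth measure. Infected erythrocytes were cultured with compound 72 h; artemisinin (0.29 uM) and DMSO wells defined the normalization range.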

[2] = system: C2A
Summary of the method: as §1

[3] = system: CP211
Summary of the method: as §1

[4] = system: CP215
Summary of the method: as §1

[5] = system: CP217
Summary of the method: as §1

[6] = system: CP250
Summary of the method: as §1

[7] = system: CP252
Summary of the method: as §1

[8] = system: CP256
Summary of the method: as §1

[9] = system: CP262
Summary of the method: as §1

[10] = system: CP265
Summary of the method: as §1

[11] = system: CP266
Summary of the method: as §1

[12] = system: CP268
Summary of the method: as §1

[13] = system: CP269
Summary of the method: as §1

[14] = system: CP325
Summary of the method: as §1

[15] = system: CP329
Summary of the method: as §1

[16] = system: ECU
Summary of the method: as §1

[17] = system: FAB9
Summary of the method: as §1

[18] = system: P93_24
Summary of the method: as §1

[19] = system: PAD
Summary of the method: as §1

[20] = system: SC27B
Summary of the method: as §1

Measured: Potency

C[C@@H]1O[C@@H](O[C@H]2C[C@@H](O)[C@@]3(CO)[C@H]4[C@H](O)C[C@]5(C)[C@@H](C6=CC(=O)OC6)CC[C@]5(O)[C@H]4CC[C@@]3(O)C2)[C@@H](O)[C@H](O)[C@H]1O
inactive: all assays above
